In PubChem BioAssay (NCATS):
Results filed as inconclusive are left out. The source made the active and inactive calls. Calls follow the shape of the dose curve; as a rule, active = well fitted curve in the direction sought with a large enough effect; inconclusive = small, poorly fitted or top-dose-only effect, or another doubt; inactive = no such curve, though single readings can be large; an effect the other way counts as inactive or inconclusive.

Legend:
[1] = Cellular Toxicity (caspase-3) Mesangial (AID 660);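 also: combined caspase 3 and 7 activity read by Caspase-Glo luminescence; cells exposed to compound for 16 h before the caspase read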
Outline: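 Luminescent Caspase-Glo 3/7 readout (aminoluciferin substrate cleavage, 20 min RT) after 16 h compound exposure at 37 °C of normal human mesangial cells. Signal increase normalized between DMSO basal and 100 uM tamoxifen; Hill-equation AC50.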

[2] = Cellular Toxicity (caspase-3) SK-N-SH (AID 661);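 also: cells exposed to compound for 16 hours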
Outline: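 Luminescent Caspase-Glo 3/7 read-out after 16 hr compound exposure of SK-N-SH neuroblastoma cells at 37 °C. Signal increase normalized to DMSO (basal) and 10 uM staurosporine (100%); AC50 from Hill equation fits of qHTS concentration-response data.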

[3] = Cellular Toxicity (caspase-3) H-4-II-E (AID 663);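 also: cells exposed to compound for 16 hr before readout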
Outline: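 Caspase 3/7 activation measured in H-4-II-E cells in complete culture medium after 16 hr treatment at 37 °C, using luciferase-coupled substrate readout; AC50 values come from Hill-equation fits of normalized concentration-response data.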

[4] = Cellular Toxicity (caspase-3) Hek293 (AID 664);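 also: cells exposed to compound for 16 h at 37 °C before readout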
Outline: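 Luminescent Caspase-Glo 3/7 readout (aminoluciferin release) in HEK293 cells after 16 h compound treatment, 37 °C. Normalization: DMSO = basal, 100 uM tamoxifen = 100% stimulation. Concentration-response fitted with standard Hill equation for AC50.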

[5] = Cellular Toxicity (caspase-3) N2a (AID 665);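 also: compound exposure lasted 16 h at 37 °C before readout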
Outline: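 Luminescent Caspase-Glo 3/7 readout in N2a mouse neuroblastoma cells after 16 h compound exposure at 37 °C. Signal scaled to DMSO (basal) and 10 uM staurosporine (100%). Concentration-response fitted with Hill equation for AC50.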

[6] = Cellular Toxicity (caspase-3) NIH 3T3 (AID 666)
Outline: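 NIH 3T3, 1000 cells/well, 5 hr settle then 16 hr compound at 37°C; Caspase-Glo 3/7, 20 min RT, luminescence. DMSO = basal, 100 uM tamoxifen = 100%. Hill-equation AC50, qHTS.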

[7] = Cellular Toxicity (caspase-3) Renal Proximal Tubule (AID 667);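 also: cells exposed to compound for 16 hours at 37 °C before detection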
Outline: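 Caspase-Glo 3/7 read-out, rat primary kidney proximal tubule cells. Compound exposure 16 h, 37 °C; detection after 1 h at RT. Activity scaled to DMSO and 10 uM staurosporine.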

[8] = target: Cytochrome P450 3A4 (Homo sapiens) (UniProt P08684); experiment: qHTS Assay for Inhibitors and Substrates of Cytochrome P450 3A4 (AID 884); also: series mostly up to about 57 µM; nearly all actives have a fitted effect of over 50% in size
Cytochrome P450 3A4 (Homo sapiens), sequence (P08684 whole entry, looked up): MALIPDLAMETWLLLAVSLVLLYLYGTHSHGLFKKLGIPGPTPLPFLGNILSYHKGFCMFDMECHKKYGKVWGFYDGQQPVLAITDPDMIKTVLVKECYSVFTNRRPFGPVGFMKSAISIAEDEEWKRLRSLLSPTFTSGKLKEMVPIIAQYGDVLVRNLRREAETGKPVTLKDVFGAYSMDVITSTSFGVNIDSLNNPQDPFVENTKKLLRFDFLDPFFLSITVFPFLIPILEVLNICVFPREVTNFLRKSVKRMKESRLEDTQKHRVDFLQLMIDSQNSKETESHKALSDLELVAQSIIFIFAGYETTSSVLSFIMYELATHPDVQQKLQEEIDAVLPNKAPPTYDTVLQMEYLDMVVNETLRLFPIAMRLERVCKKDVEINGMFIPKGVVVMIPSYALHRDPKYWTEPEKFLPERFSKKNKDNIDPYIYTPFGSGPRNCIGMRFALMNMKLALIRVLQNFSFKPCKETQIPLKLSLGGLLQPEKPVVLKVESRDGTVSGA
Outline: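 Luminescent readout of luciferin produced by CYP3A4 (20 nM) dealkylation of Luciferin-PPXE, 25 uM (its KM). NADPH-driven reaction ran 60 min at RT after 10 min compound preincubation; data scaled to 57 uM ketoconazole as 100% inhibition.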

[9] = Cell Viability - LYMP2-001 (AID 921);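 also: series mostly up to about 92 µM; cells exposed to compound for 24 h at 37 °C; nearly all actives have a fitted effect of over 70% in size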
Outline: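 A lymphoblastoid cell line of human origin was treated with library compounds across a concentration series for 24 hours, and viable cell number was estimated from ATP-driven luciferase light output. Hill modeling gave AC50.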

[10] = MultiTox-Fluor Cytotoxicity Assay - LYMP1-001 - Dead Cells (AID 946)
Outline: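 Seed 2500 LYMP1-001 cells/well, incubate 5 hr at 37 C; add compound, 16 hr at 37 C; add MultiTox-Fluor reagent, 60 min RT; read dead-cell fluorescence Ex/Em=485/520. Normalize to DMSO and 15 uM tetraoctylammonium bromide.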

[11] = MultiTox-Fluor Cytotoxicity Assay - LYMP1-001 - Live Cells (AID 947)
[12] = Cell Viability - LYMP1-002 - Assay at 16 hr (AID 948)
Outline: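 In this qHTS, lymphoblastoid LYMP1-002 cells (human) receive compounds for 16 hr at 37 C. Viability is taken from CellTiter-Glo ATP luminescence, and AC50 derives from standard Hill fits.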

[13] = MultiTox-Fluor Cytotoxicity Assay - LYMP1-002 - Live Cells (AID 955);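 also: cells exposed to compound for 16 hours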
Outline: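 LYMP1-002 lymphoblastoid cells; 2500 cells/well; 16 hr compound exposure, 37 C; MultiTox-Fluor reagent 60 min RT; live-cell fluorescence Ex/Em=405/510; qHTS concentration-response, Hill-equation AC50; tetraoctylammonium bromide positive control.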

[14] = MultiTox-Fluor Cytotoxicity Assay - LYMP1-002 - Dead Cells (AID 960); also: nearly all actives have a fitted effect of over 60% in size
Outline: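 Readout: fluorescence at 485/520 from cell-impermeant bis-AAF-R110 cleaved by proteases leaking from damaged cells. LYMP1-002 lymphoblastoid line, 16 hr compound treatment at 37 C, concentration-response in qHTS format; Hill-equation AC50 values.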

[15] = MultiTox-Fluor Cytotoxicity Assay - LYMP1-003 - Dead Cells (AID 961); also: nearly all actives have a fitted effect of over 70% in size
Outline: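 LYMP1-003 lymphoblastoid, 2500 cells/well, 5 hr settle then 16 hr cpd at 37 C; MultiTox-Fluor reagent 60 min RT; Ex/Em 485/520 dead-cell signal; norm. DMSO = 0%, 15 uM tetraoctylammonium bromide = 100%; Hill AC50.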

[16] = MultiTox-Fluor Cytotoxicity Assay - LYMP1-003 - Live Cells (AID 962);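 also: cells exposed to compound for 16 hours at 37 °C; cytotoxic hits lower the live-cell protease signal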
Outline: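 Readout: live-cell fluorescence (Ex/Em=405/510) from GF-AFC cleavage after 60 min MultiTox-Fluor reagent at room temperature. Lymphoblastoid LYMP1-003 cells, 16 hr compound treatment, 37 C. Concentration-response fitted to standard Hill equation for AC50.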

[17] = Cell Viability - LYMP1-003 - Assay at 24 hr (AID 963)
Outline: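 CellTiter-Glo luminescence (intracellular ATP) read after 24 hr, 37 C compound exposure of 2500 LYMP1-003 human lymphoblastoid cells/well in complete medium; qHTS concentration series; AC50 via standard Hill equation.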

[18] = Cell Viability - LYMP1-003 - Assay at 40 hr (AID 964); also: series mostly up to about 92 µM; nearly all actives have a fitted effect of over 60% in size
Outline: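 LYMP1-003 lymphoblastoid cells, 2500/well; 5 hr preincubation, 40 hr compound exposure, 37 C; CellTiter-Glo 30 min RT; luminescence; Hill-fit AC50. Positive control tetraoctylammonium bromide.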

[19] = Cell Viability - LYMP2-003 (AID 965);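 also: cells exposed to compounds for 24 h before reading; nearly all actives have a fitted effect of over 50% in size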
Outline: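 qHTS, human lymphoblastoid line, 2500 cells/well, complete medium. 24 h drug, 37 C. ATP-based luminescent readout; Hill-fit AC50.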

Measured: Potency

C[C@@H]1[C@H](O)[C@@H](C)/C=C/C=C/C=C/C=C/C=C/C=C/C=C/[C@H](O[C@@H]2O[C@H](C)[C@@H](O)[C@H](N)[C@@H]2O)C[C@@H]2O[C@](O)(C[C@@H](O)C[C@@H](O)[C@H](O)CC[C@@H](O)C[C@@H](O)CC(=O)O[C@H]1C)C[C@H](O)[C@H]2C(=O)O
inactive: all assays above
